# Sampled rows, rich in hits. Any-hit rate of the full collection: about 1.2%.
# VLA-4 inh: inhibition in a human VLA-4 binding assay | VLA-4 expressing cells, ligand binding flow cytometry | inhibition, % (about 7 µM as worked out from the volumes in the protocol) | actives 0.2% (n = 330,000) | AID 2557; in the data active = inhibition above about 50%
# Yeast superoxide: yeast age-related superoxide inhibition as caloric restriction mimetic; S. cerevisiae aged cells, superoxide DHE fluorescence; hits give low values; superoxide response (% of plate mean), % at 10 µM; actives 0.18% (n = 330,000);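 active = superoxide response under a set limit, about three screen SD below normal, cut at about 65% in these data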;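 also: yeast aged for seven days with compound at 30 °C before DHE staining; 100% = average MFI of all compound-treated wells on the plate with controls excluded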
# SKN-1 inh: inhibitors of C. elegans SKN-1. AID 624304. C. elegans VP596 Pgst-4::GFP/RFP ratio, acrylamide-induced, 24 h. inhibition, % at 21.8 µM. actives 0.49% (n = 360,000);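 active = interference check ratio from 0.5 to 1.5 plus GFP to RFP signal ratio inhibition reaching or exceeding a fixed threshold, cut at about 30% in these data, passing the limit was not always enough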
# ABCB6 inh 2: human ABCB6 transporter inhibition; actives 0.19% (n = 360,000); Q9NP58; K562-ABCB6 porphyrin accumulation, flow cytometry, 1 h; hits give low values; fluorescence ratio to DMSO, % at 10 µM; AID 602162;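 active = fluorescence ratio to DMSO below 75%, the collection mean minus 3 SD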;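 also: signal is porphyrin accumulated inside mitochondria; 100% equals median channel fluorescence of DMSO control wells; lower ratio means ABCB6 inhibition with less porphyrin fluorescence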
# Platelet DG rel: platelet dense granule release activity | inhibition, %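 (compounds screened at 7.5 µM in platelet-rich plasma)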 | actives 0.22% (n = 300,000) | human platelet-rich plasma, SFLLRN dense granule ATP release, luminescence;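 active = mean replicate score, as percent of positive control, at or above 50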
# VLA-4 allo CP: confirmation of allosteric modulators of human VLA-4 integrin. shares compounds with VLA-4 inh. U937 cells, HUTS-21 LIBS mAb binding, flow cytometry; LDV ligand present at threefold Kd. inhibition, % at 6.7 µM. actives 2% (n = 1,300). AID 2813; in the data active = inhibition above about 40%;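 also: 0% = ligand without compound and 100% = no ligand background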
# Starred values were filed as active, the others as inactive; ? = inconclusive; nt = not tested or not shown.
SMILES,VLA-4 inh,Yeast superoxide,SKN-1 inh,ABCB6 inh 2,Platelet DG rel,VLA-4 allo CP
O=C(O)c1nn2c(C(F)(F)F)cc(-c3cccs3)nc2c1Cl,45.5,95.2,-1.8,89.0,-0.4,1.3
CN1CC(=O)Nc2ccccc2C1=O,41.8,104.7,-11.1,99.0,-1.0,-10.2
CCNC(=O)C1(C)CCN(C(=O)c2ccccc2C(F)(F)F)C1 (stereo unspecified),nt,nt,9.9,106.0,nt,nt
CCCCNC(=O)C(NC(=O)c1cccc2ccccc12)C(=O)c1ccccc1 (stereo unspecified),nt,nt,-10.8,102.0,nt,nt
CCCCC[C@@H]1C=C(C(=O)O)[C@H](c2cccc(C)c2)N1S(=O)(=O)c1ccc(C)cc1,21.9,91.9,-3.8,96.0,nt,0.6
O=C(c1ccc(F)cc1)N1CCN(c2ccccn2)CC1,4.6,88.3,10.7,98.0,0.6,nt
CCOC(=O)C1(Cc2cccc(OC)c2)CCN(C/C=C/c2ccc(OC)cc2)CC1,-8.6,99.7,6.1,?,-0.8,nt
O=C(NCc1cccnc1)c1cc(C2CCCCN2C(=O)c2ccc3ccccc3c2)on1 (stereo unspecified),nt,nt,-2.9,87.0,nt,nt
CC(=O)N1CCC(C(=O)N2c3ccccc3N=C(c3ccc(C(F)(F)F)cc3)C2C(=O)NC2CCCC2)CC1 (stereo unspecified),nt,nt,-20.7,nt,nt,nt
COc1ccc2c(c1)CC/C(=C/c1ccccn1)C2=O,9.8,114.8,-17.3,93.0,8.0,nt
CCc1nc2ccc(C(=O)Nc3cccc(NS(C)(=O)=O)c3)cn2c1N(C)C(=O)c1cccc(OC)c1,nt,nt,19.6,104.0,nt,nt
Cc1cc2nc(C3CCCCC3)c(Cc3cccc(F)c3)n2c(C)c1Br,nt,nt,7.9,99.0,nt,nt
CN1C(=O)C(C)(C)c2cc(S(=O)(=O)N3CCN(c4ccccc4F)CC3)ccc21,-5.3,109.0,-13.6,96.0,-2.6,2.9
COc1cccc(-c2sc3ccc(OC)cc3c2-c2ccc(OCCN3CCOCC3)cc2)c1,18.5,100.3,-60.0,94.0,nt,7.3
Cc1nc2c(C(=O)NCCC(C)C)c[nH]n2c(=O)c1Cl,-2.0,89.1,7.5,101.0,1.6,nt
CN1C(=O)C(C)(C)c2cc(S(=O)(=O)N(C)Cc3ccccc3)ccc21,-3.8,104.2,-19.5,100.0,-1.6,nt
CCc1nc2ccc(C(=O)NCCCn3ccnc3)cn2c1N(C)CCCc1ccccc1,nt,nt,-11.7,95.0,nt,nt
COc1ccc(CN2C(=O)c3cccnc3C2=O)cc1S(=O)(=O)N1CC(C)Oc2ccccc21 (stereo unspecified),56.4*,102.5,-7.2,96.0,0.9,-0.1
CCCCNC(=O)c1nc(C2CCN(S(=O)(=O)c3ccc(S(C)(=O)=O)cc3)CC2)oc1-c1ccccc1,nt,nt,7.9,nt,nt,nt
N/C(=N\OC(=O)c1ccc2c(c1)OCO2)c1cccc([N+](=O)[O-])c1,9.5,95.6,6.7,121.0,8.5,nt
COc1ccc(NC(=O)C2CCCO2)cc1 (stereo unspecified),-9.4,84.5,19.0,101.0,-1.3,nt
O=C1N[C@H](C(=O)O)CS1,53.9*,91.9,nt,nt,-1.7,4.7
COc1cc2c(c(OC)c1)C(c1cccc(OC)c1OC)CC(=O)N2 (stereo unspecified),30.7,103.2,-19.9,106.0,30.4,0.0
COc1cccc(CNS(=O)(=O)c2ccc3c(c2)C(C)(C)C(=O)N3C)c1,-13.2,92.0,-2.0,94.0,0.8,-5.8
COc1ccc(S(=O)(=O)Nc2ncccn2)cc1,5.5,94.7,15.4,99.0,0.7,3.3
SMILES,VLA-4 inh,Yeast superoxide,SKN-1 inh,ABCB6 inh 2,Platelet DG rel,VLA-4 allo CP
CSc1cccc(N2C(=O)C3CCCN3C2=S)c1 (stereo unspecified),47.3,112.2,12.9,103.0,0.7,-13.4
O=C(Nc1cccc(Cl)c1)OCc1cnc(Cl)s1,2.1,108.6,6.3,92.0,2.7,12.6
Cc1cccc(N(C)S(=O)(=O)c2ccc3c(c2)C(C)(C)C(=O)N3C)c1,-16.4,89.2,-1.3,97.0,3.8,-2.1
COc1ccc(C2CC3(CC(C)(C)NC(SC)=N3)Oc3cc(O)cc(C)c32)cc1 (stereo unspecified),41.1,96.5,0.7,99.0,17.7,-7.7
Nc1ncnc2c1ncn2[C@@H]1O[C@H](C(=O)N[C@@H](CO)Cc2ccccc2)[C@@H](O)[C@H]1O,nt,nt,3.5,99.0,nt,nt
CC(=O)Nc1ccc(NC(=O)c2cc(S(=O)(=O)N3CCCCC3)ccc2N2CCOCC2)cc1,nt,nt,-4.3,93.0,nt,2.4

# From PubChem
